Inconclusive results are not listed. Calls of active or inactive are those of the source. Calls follow the shape of the dose curve; as a rule, active = well fitted cell-killing curve with a large enough effect; inconclusive = small, poorly fitted or top-dose-only effect, or effect the other way; inactive = flat fitted curve, though single readings scatter.
Legend:
Test in all cases: Primary qHTS to identify gynecologic anti-cancer compounds using libraries of approved drugs and bioactive compounds (AID 1345084); also: nearly all actives have a fitted effect of over 55% in size
Settings in all cases: Gynecologic cancer cell panel viability, ATPlite luminescence, 48 h; series mostly up to 57.5 µM
OV90 = tested on: OV90
Method in brief: (§1)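 Cell viability after 48 h drug treatment, ATPlite luminescence readout; five doses.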

PA-1 = tested on: PA-1
Method in brief: as §1

SKOV3 = tested on: SKOV3
Method in brief: as §1

Tov-21-G = tested on: Tov-21-G
Method in brief: as §1

Tov112D = tested on: Tov112D
Method in brief: as §1
% is scaled to controls: 0 for no effect and ±100 for the full control effect.

Cc1cc(C)c(S(=O)(=O)n2cc(C)cc2C)c(C)c1
inactive: Potency (OV90) | Potency (PA-1) | Potency (SKOV3) | Potency (Tov-21-G) | Potency (Tov112D)

O=c1[nH]cnc2c([C@@H]3N[C@H](CO)[C@@H](O)[C@H]3O)c[nH]c12
inactive: Potency (OV90) | Potency (PA-1) | Potency (SKOV3) | Potency (Tov-21-G) | Potency (Tov112D)

CC(C)(CO)c1cc2cc(NC(=O)C3(c4ccc5c(c4)OC(F)(F)O5)CC3)c(F)cc2n1CC(O)CO (stereo not given)
inactive: Potency (OV90) | Potency (PA-1) | Potency (SKOV3) | Potency (Tov-21-G) | Potency (Tov112D)

C=C1C(=O)O[C@@H]2/C=C(\CO)CC/C=C(\CO)[C@H](OC(C)=O)C(OC(=O)C(C)CC)C12 (stereo not given in full)
inactive: Potency (OV90) | Potency (PA-1) | Potency (SKOV3) | Potency (Tov-21-G) | Potency (Tov112D)

CCC(C)c1ccc(NC(=O)Cn2cnc3c2c(=O)n(C)c(=O)n3C)cc1 (stereo not given)
inactive: Potency (OV90) | Potency (PA-1) | Potency (SKOV3) | Potency (Tov-21-G) | Potency (Tov112D)

CC[C@H]1CN(c2nc(N)c(C(N)=O)nc2Cl)CCN1C1CCN(Cc2ccc(Cl)cc2)CC1
inactive: Potency (OV90) | Potency (PA-1) | Potency (SKOV3) | Potency (Tov-21-G) | Potency (Tov112D)

Cc1cc2c(N3CCCC3)nc(N3CCCC3)nc2n1C
inactive: Potency (OV90) | Potency (PA-1) | Potency (SKOV3) | Potency (Tov-21-G) | Potency (Tov112D)

COc1cc(C(=O)NCC2(N(C)C)CCCC2)cc(OC)c1OCc1ccccc1
inactive: Potency (OV90) | Potency (PA-1) | Potency (SKOV3) | Potency (Tov-21-G) | Potency (Tov112D)

Cc1ccccc1C(C(=O)NC1CCCCC1)N(C(=O)Cn1cnc2ccccc21)c1cccc(F)c1 (stereo not given)
inactive: Potency (OV90) | Potency (PA-1) | Potency (SKOV3) | Potency (Tov-21-G) | Potency (Tov112D)

CC(C)Oc1ccc(-c2cnc3c(-c4ccnc5ccccc45)cnn3c2)cc1
inactive: Potency (OV90) | Potency (PA-1) | Potency (SKOV3) | Potency (Tov-21-G) | Potency (Tov112D)

CC(C)=CCC[C@](C)(O[C@@H]1O[C@H](CO[C@@H]2OC[C@@H](O)[C@H](O)[C@H]2O)[C@@H](O)[C@H](O)[C@H]1O)[C@H]1CC[C@]2(C)[C@@H]1[C@H](O)C[C@@H]1[C@@]3(C)CC[C@H](O[C@@H]4O[C@H](CO)[C@@H](O)[C@H](O)[C@H]4O)C(C)(C)[C@@H]3CC[C@]12C
inactive: Potency (OV90) | Potency (PA-1) | Potency (SKOV3) | Potency (Tov-21-G) | Potency (Tov112D)

CC(C)OC(=O)N1CCC(Oc2ncnc3c2cnn3-c2ccc(S(C)(=O)=O)cc2F)CC1
inactive: Potency (OV90) | Potency (PA-1) | Potency (SKOV3) | Potency (Tov-21-G) | Potency (Tov112D)

CC(=O)N[C@H]1[C@H](O[C@H]2CC[C@@]3(C)C(CC[C@]4(C)C3CC=C3C5CC(C)(C)CC[C@]5(C(=O)O)C(O)C[C@]34C)C2(C)C)O[C@H](CO[C@@H]2O[C@H](C)[C@H](O)[C@H](O)[C@H]2O[C@@H]2OC[C@@H](O)[C@H](O)[C@H]2O)[C@@H](O)[C@@H]1O (stereo not given in full)
inactive: activity change, negative = cytotoxicity (OV90) 7.05% [at 11.6 µM] | activity change, negative = cytotoxicity (PA-1) 4.44% [at 11.6 µM] | activity change, negative = cytotoxicity (SKOV3) -11.9% [at 11.6 µM] | activity change, negative = cytotoxicity (Tov-21-G) -0.865% [at 11.6 µM] | activity change, negative = cytotoxicity (Tov112D) -1.59% [at 11.6 µM]

CC1(C)CCCC2(C)C1C(=O)C=C(C(=O)O)C2(O)C(=O)O (stereo not given)
inactive: Potency (OV90) | Potency (PA-1) | Potency (SKOV3) | Potency (Tov-21-G) | Potency (Tov112D)

CCC/C=C/c1cc2c(C=O)c(O)c(CC=C(C)C)cc2o1
inactive: Potency (OV90) | Potency (PA-1) | Potency (SKOV3) | Potency (Tov-21-G) | Potency (Tov112D)

C=C[C@]1(C)C[C@H](O)[C@H]2C(=C)C(=O)O[C@@H]2[C@H]1C(=C)CO
inactive: Potency (OV90) | Potency (PA-1) | Potency (SKOV3) | Potency (Tov-21-G) | Potency (Tov112D)

Cc1cc(-c2ncc(-c3cccnc3)cc2/C=C/c2ccccc2)cnc1-c1cccnc1
inactive: Potency (OV90) | Potency (PA-1) | Potency (SKOV3) | Potency (Tov-21-G) | Potency (Tov112D)

CC#CCn1c(N2CCCC(N)C2)nc2c1c(=O)n(Cc1nc(C)c3ccccc3n1)c(=O)n2C (stereo not given)
inactive: Potency (OV90) | Potency (PA-1) | Potency (SKOV3) | Potency (Tov-21-G) | Potency (Tov112D)

CCC(C)CNCC(=O)N1CCC2SC=CC2C1COc1cccc(C)c1 (stereo not given)
inactive: Potency (OV90) | Potency (PA-1) | Potency (SKOV3) | Potency (Tov-21-G) | Potency (Tov112D)

CCC(CC)Nc1nc(C)c(-c2ccc(OC(F)(F)F)cc2OC)nc1OC
inactive: Potency (OV90) | Potency (PA-1) | Potency (SKOV3) | Potency (Tov-21-G) | Potency (Tov112D)

O=C(Nc1cc(C(F)(F)F)cc(C(F)(F)F)c1)c1cnc(Cl)nc1C(F)(F)F
inactive: Potency (OV90) | Potency (PA-1) | Potency (SKOV3) | Potency (Tov-21-G) | Potency (Tov112D)

C1=Cc2ccccc2C(=C2CCN(CCCCc3nn[nH]n3)CC2)c2ccccc21
inactive: Potency (OV90) | Potency (PA-1) | Potency (SKOV3) | Potency (Tov-21-G) | Potency (Tov112D)

COc1cccc(NCCC2(c3ccccc3)CC(C)(C)OC(C)(C)C2)c1
inactive: Potency (OV90) | Potency (PA-1) | Potency (SKOV3) | Potency (Tov-21-G) | Potency (Tov112D)

CCOC(=O)c1ccc(OCCC2CCN(c3ccc(C)nn3)CC2)cc1
inactive: Potency (OV90) | Potency (PA-1) | Potency (SKOV3) | Potency (Tov-21-G) | Potency (Tov112D)

COc1cc2c(c(OC)c1CC=C(C)C)C[C@H](c1ccc(O)c(CC=C(C)C)c1O)CO2
inactive: Potency (OV90) | Potency (PA-1) | Potency (SKOV3) | Potency (Tov-21-G) | Potency (Tov112D)

— PubChem BioAssay (NCATS)
